Results published in PubChem BioAssay (NCI).
This is part of a sample that, as a whole, favours compounds with a hit. Of some 83,000 tested, about 20% had one in any assay.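 Step 1: grow cells in 96-well plates. Step 2: add test compound at a single concentration. Step 3: incubate 48 h. Step 4: record percent growth.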 Unmarked numbers belong to inactive results. Active and inactive are the calls of the source. The calls were made as follows: active = growth percent below 10; inactive = the rest.

Tested on: HL-60(TB) leukemia
Test: NCI-60 one-dose screen, 48 h (100 = growth as untreated, 0 = no growth, -100 = all killed)
Conditions: 10 µM unless noted

Row | SMILES | growth
1 | CN(C)CCn1c2ccccc2c2nc3cc(C(F)(F)F)ccc3nc21 | 24.7%
2 | O=c1[nH]c2ccccc2cc1CSc1ccccc1Nc1nccc(-c2ccc3c(c2)OCO3)n1 | 98%
3 | CC(=O)c1ccc2c(N)c(C(=O)Nc3ccc(C(F)(F)F)cc3)sc2n1 | 50%
4 | CC[C@]12C=CCN3CC[C@@]4(c5ccc(OC)cc5N(C)[C@H]4[C@@](O)(C(=O)OC)[C@@H]1OC(=O)CCC[P+](c1ccc(OC)cc1)(c1ccc(OC)cc1)c1ccc(OC)cc1)[C@@H]32 | -39.7% (active)
5 | O=C1c2cccc3c(N4CCN(Cc5ccccc5)CC4)ccc(c23)C(=O)N1c1cccc(-c2nn(-c3ccccc3)cc2-c2nc3ccccc3s2)c1 | 105%
6 | O=C(N/N=C/c1ccc(Cl)cc1)c1ccc(OCc2nc3ccc(Cl)cc3[nH]2)cc1 | 81.7%
7 | COc1ccc(-c2c(Nn3cnnn3)no[n+]2[O-])cc1 | 38.8%
8 | CN1C(=O)N(C)C2SC(N/N=C/c3ccccc3F)=NC21 (configuration not stated) | 1.5% (active)
9 | COc1ccc2[nH]cc(/C=N/Nc3ccc(Br)cn3)c2c1 | 5.34% (active)
10 | C=C1CCC2C3(C)COC(c4ccc(F)cc4)OC3CCC2(C)C1C/C=C1/C(=O)OCC1O (configuration not stated) | 0.0909% (active)
11 | COc1cc2oc(-c3cccc(C(=O)Nc4cccc([N+](=O)[O-])c4)c3)cc(=O)c2c(OC)c1OC | 101%
12 | CCN1CCN(Cc2ccc(C(=O)Nc3cccc(-c4cn(-c5ccc6oc(=O)ccc6c5)nn4)c3)cc2C(F)(F)F)CC1 | 27.7%
